“And” between values parts separate entries of the source, which are not always exact repeats. Identical values can stand only once. The source made the active and inactive calls.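 How the source made its calls, unless noted: active means mean z-score across replicates of 1.96 or higher in either the MELAS or the Rieske mutant cell line; inactive means the rest.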 Where a SMILES comes first, the peptide text is derived from it. Bridges are numbered along the chain shown (N, C = ends). [ ]: non-standard residue; d: D form. The star is where a group is joined. ξ: configuration not given here. ξDab(CH2SO3H) = NC(CCNCS(=O)(=O)O)C(=O)O; Octanoyl(6-Me) = CCC(C)CCCCC(=O)*; Dab = NCC[CH](N)C(=O)O
Tests used:
[1] = P. berghei load reduction in hepatocytes – cell-based, HepG2, luciferase luminescence, HepG2 viability, primary screen (AID 624349; in the data active means parasite load remaining mostly below about 12%, no sharp cut-off; inactive means mostly above about 10%;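 further: 100% = mean of DMSO negative control wells on the same plate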); details: P. berghei liver stage in HepG2, luciferase luminescence, concentration not given here; parasite load remaining: stronger effect = lower value; viability: measured here: HepG2 viability without parasites
[2] = stimulators of insulin release from INS-1E, primary screen, cell-based, 5 mM glucose, NPC library (AID 1117329;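 active means compound raises insulin release from rat beta cells at 5 mM glucose, no numeric limit stated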); details: rat INS-1E insulin secretion, at 10 µM, stronger effect = higher value
[3] = growth inhibition of GSK3B-pretreated HCT116 cells – cell-based, CellTiter-Glo, 0.2 to 20 µM (AID 1117336;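 active means compounds lowering colon cancer cell viability after pretreatment blocking the GSK3B kinase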); details: HCT116 viability after GSK3B inhibitor, at 20 µM, stronger effect = higher value
[4] = inhibition of endothelial tube formation, primary screen, imaging, VEGF stimulated, CD31 staining, tube area, NPC library (AID 1117340;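 active means compound that reduces growth-factor-driven endothelial tube area in a mixed cell culture, no cutoff stated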); details: VEGF-stimulated ADSC/ECFC co-culture, at 10 µM, stronger effect = higher value
[5] = GLP1 release stimulators, primary, NCI-H716, NPC library (AID 1117341;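 active means compound raises GLP1 secretion from the human gut endocrine cells, with no numeric limit stated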); details: NCI-H716 cells, at 10 µM, stronger effect = higher value
[6] = HCT116 colon cancer cell growth inhibition, primary screen, CellTiter-Glo luminescence, NPC library (AID 1117342;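 active means compounds that lower survival of HCT116 colon cancer cells in the luminescence readout, no numeric limit stated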); details: at 20 µM (top of the series)
[7] = reduced SW480 viability measured with CellTiter-Glo, NPC library, primary (AID 1117343;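 active means compounds that lower viability of the colon cancer cells in the luminescence readout, with no numeric limit stated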); details: CellTiter-Glo luminescence; at 20 µM (top of the series) unless noted
[8] = NPC library primary testing for decreased DLD-1 cell viability via CellTiter-Glo (AID 1117346;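 active means compounds that lower survival of DLD-1 colon cancer cells in the luminescence readout, no cutoff given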); details: DLD-1 viability, CellTiter-Glo luminescence; at 20 µM (top of the series)
[9] = target: 6-phosphogluconate dehydrogenase, decarboxylating (Homo sapiens) (UniProt P52209); experiment: inhibition of human phosphogluconate dehydrogenase – biochemical, recombinant enzyme, NADPH absorbance, primary screen (AID 1159550;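 active means at least 20% inhibition of 6-phosphogluconate dehydrogenase activity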); details: recombinant 6PGD, NADPH absorbance 341 nm; at 10 µM; stronger effect = higher value
[10] = modulation of C. elegans fzo-1 (AID 1259413; call rule not given here;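 further: fzo-1 mutant C. elegans worms in liquid wells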); details: C. elegans fzo-1 modulator screen, mean read-out; stronger effect = higher value
[11] = viability loss with induced miR-34 in A549 – imaging, A549 dox-inducible miR-34, nuclei and caspase counts, primary screen (AID 1347080;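 active means compounds whose cell count with miR-34 switched on is under 0.7 times the count with it off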); details: A549 miR-34 inducible, Hoechst nuclei count, 48 h
[12] = MELAS cybrid and Rieske KO viability enhancers – cell-based, MELAS cybrids, Rieske KO mouse fibroblasts, CellTiter-Glo, primary screen (AID 1508586); details: low glucose;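 further: z relative to plate mean and SD of compound and empty wells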
[13] = target: NAD(+) hydrolase SARM1 (Homo sapiens) (UniProt Q6SZW1); experiment: blocking NAD cleavage by SARM1 SAM-TIR – cell lysate, NAD-Glo luminescence (AID 1508614;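 active means compound whose remaining NAD level is above about 45 nM, limit read from the data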); details: SAM-TIR HEK293T lysate NADase, at 1 µM, stronger effect = higher value
[14] = target: Mitogen-activated protein kinase 7 (Homo sapiens) (UniProt Q13164); experiment: Gal4-ERK5 driven luciferase induction – cell-based, HTS, primary screen (AID 1508626;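 active means luciferase signal above three times the same-plate solvent-only control wells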;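 further: luciferase driven by Gal4-ERK5 fusion binding five Gal4 sites before minimal TATA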); details: HeLa Gal4-ERK5 transactivation, 18 h, at 5 µM, stronger effect = higher value
[15] = galactose survival enhancers in mitochondrial complex I cybrids – cell-based, galactose medium, ATP luminescence, primary screen (AID 1645843;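 active means z-score of at least 1.8 in each of two replicates, scored against plate mean and spread of sample wells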;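 further: positive z means more ATP and so rescue of galactose-driven cybrid death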); details: complex I mutant cybrid cells, 72 h, stronger effect = higher value
[16] = compounds altering viability of human ES cells (AID 493140; call rule not given here;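 further: cells exposed to compounds for four days before counting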); details: human embryonic stem cell survival screen; stronger effect = higher value
[17] = EMT-state selective cytotoxicity in co-culture – imaging, PC-3E GFP, TEM4-18 mCherry, primary screen (AID 1345086;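 active means compounds killing one labelled cell type while sparing the other, by normalised counts and ratio limits, not self-fluorescent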;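 on all read-outs here: cells exposed to compound for 72 h before imaging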;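 on red/green cell ratio (normalised): normalised mesenchymal count divided by normalised epithelial count so high means epithelial killing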); details: PC-3E GFP / TEM4-18 mCherry co-culture, imaging cell counts, at 1 µM; for red/green cell ratio (normalised): actives lie on both sides, counts scaled to control wells, 1 = unselective
[18] = stronger effect = lower value, cell number ratio, induced over uninduced
[19] = measured here: relative caspase fold change +Dox/-Dox
[20] = measured here: total cells with miR-34 induction, stronger effect = lower value
[21] = measured here: total cells without miR-34 induction
[22] = MELAS cybrid survival, CellTiter-Glo 48 h, stronger effect = higher value
[23] = Rieske KO mouse fibroblast survival, CellTiter-Glo 72 h
[24] = measured here: epithelial PC-3E GFP cell survival
[25] = measured here: mesenchymal TEM4-18 mCherry cell survival

Chain of Mitogen-activated protein kinase 7 (Homo sapiens) (Q13164 whole entry, looked up, the tested form may be a part): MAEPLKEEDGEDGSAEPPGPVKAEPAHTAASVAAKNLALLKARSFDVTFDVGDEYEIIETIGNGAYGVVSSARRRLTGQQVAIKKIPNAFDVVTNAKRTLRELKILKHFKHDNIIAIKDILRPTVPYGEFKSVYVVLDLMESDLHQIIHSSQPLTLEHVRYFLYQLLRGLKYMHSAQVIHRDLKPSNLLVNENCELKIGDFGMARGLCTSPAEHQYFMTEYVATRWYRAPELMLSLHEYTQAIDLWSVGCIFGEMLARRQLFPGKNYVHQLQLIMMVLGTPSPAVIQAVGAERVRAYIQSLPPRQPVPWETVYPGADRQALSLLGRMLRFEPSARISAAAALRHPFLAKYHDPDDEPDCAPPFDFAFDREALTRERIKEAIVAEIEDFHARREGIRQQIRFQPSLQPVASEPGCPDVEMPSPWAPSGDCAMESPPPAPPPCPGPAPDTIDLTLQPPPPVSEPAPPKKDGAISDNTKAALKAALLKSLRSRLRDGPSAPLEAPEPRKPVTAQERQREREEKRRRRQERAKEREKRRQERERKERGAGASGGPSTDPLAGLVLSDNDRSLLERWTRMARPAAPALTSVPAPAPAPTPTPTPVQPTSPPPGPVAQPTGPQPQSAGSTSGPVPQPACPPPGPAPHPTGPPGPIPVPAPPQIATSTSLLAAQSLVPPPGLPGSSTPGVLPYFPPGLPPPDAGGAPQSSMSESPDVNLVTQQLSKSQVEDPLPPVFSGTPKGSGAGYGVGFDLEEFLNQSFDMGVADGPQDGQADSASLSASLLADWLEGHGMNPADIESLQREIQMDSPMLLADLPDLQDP
Chain of 6-phosphogluconate dehydrogenase, decarboxylating (Homo sapiens) (P52209 whole entry, looked up): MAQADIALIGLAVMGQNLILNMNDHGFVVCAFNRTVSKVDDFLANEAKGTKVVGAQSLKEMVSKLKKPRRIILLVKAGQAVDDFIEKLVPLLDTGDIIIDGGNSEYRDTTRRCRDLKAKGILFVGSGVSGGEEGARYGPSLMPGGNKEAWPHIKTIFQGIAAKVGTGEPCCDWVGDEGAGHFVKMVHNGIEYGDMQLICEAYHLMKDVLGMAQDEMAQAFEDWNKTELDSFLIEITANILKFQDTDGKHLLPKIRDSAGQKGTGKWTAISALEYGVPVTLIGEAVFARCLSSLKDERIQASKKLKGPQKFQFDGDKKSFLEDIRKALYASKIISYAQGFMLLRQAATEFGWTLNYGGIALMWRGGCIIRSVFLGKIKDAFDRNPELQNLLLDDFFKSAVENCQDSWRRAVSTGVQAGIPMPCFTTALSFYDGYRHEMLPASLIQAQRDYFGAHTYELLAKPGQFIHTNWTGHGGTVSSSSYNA
Chain of NAD(+) hydrolase SARM1 (Homo sapiens) (Q6SZW1 whole entry, looked up, the tested form may be a part): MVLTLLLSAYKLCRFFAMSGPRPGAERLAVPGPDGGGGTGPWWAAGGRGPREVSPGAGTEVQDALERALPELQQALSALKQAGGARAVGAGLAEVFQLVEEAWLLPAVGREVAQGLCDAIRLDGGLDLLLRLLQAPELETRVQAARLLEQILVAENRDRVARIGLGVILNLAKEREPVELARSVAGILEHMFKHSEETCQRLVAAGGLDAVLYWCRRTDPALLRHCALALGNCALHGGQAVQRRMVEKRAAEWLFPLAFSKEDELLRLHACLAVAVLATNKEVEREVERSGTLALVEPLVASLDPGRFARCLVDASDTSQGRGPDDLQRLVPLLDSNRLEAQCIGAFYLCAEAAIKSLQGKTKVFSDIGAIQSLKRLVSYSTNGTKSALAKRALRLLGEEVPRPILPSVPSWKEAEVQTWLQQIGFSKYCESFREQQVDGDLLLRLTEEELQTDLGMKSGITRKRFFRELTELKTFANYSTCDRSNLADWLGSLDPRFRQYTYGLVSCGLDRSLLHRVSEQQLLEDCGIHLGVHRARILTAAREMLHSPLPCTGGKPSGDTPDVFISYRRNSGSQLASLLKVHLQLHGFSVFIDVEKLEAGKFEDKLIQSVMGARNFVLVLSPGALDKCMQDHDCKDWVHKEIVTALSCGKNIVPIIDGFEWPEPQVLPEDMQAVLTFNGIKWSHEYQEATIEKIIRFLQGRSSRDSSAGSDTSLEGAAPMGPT

CN1[C@@H]2CC(OC(=O)[C@H](CO)c3ccccc3)C[C@H]1[C@@H]1O[C@@H]12 (some centres not stated)
8470 and 8340 and 9610: cell count [11, 20]
inactive: parasite load remaining [1] 98.9% and 107% and 26.7% | insulin secretion stimulation [2] 0.9% | viability decrease [3] 1% | tube area decrease [4] -4.7% | GLP1 secretion stimulation [5] 2.4% | inhibition of viability [6] -0.5% | viability decrease (inhibition) [7] -5.7% | viability decrease (inhibition) [8] -0.6% | inhibition [9] 6.42% | mean signal [10] 252 | fold change [11, 18] 0.844 and 0.894 and 0.852 | z-score [12, 22] -0.375 and 0.309 | remaining NAD [13] 10 nM | luciferase signal [14] 88 AU | z-score [15] -0.01 and 0.315
10000 and 9330 and 11300: cell count [11, 21]
102% and 73.5% and 68.5%: viability [1]
-0.839 and -0.133: z-score [12, 23]
1.08 and 0.602 and 0.997: fold change [11, 19]

CN(C)C(=N)N=C(N)N
active: luciferase signal [14] 508 AU
8950 and 13500 and 10900: cell count [11, 21]
0.95: normalised cell number [17, 25]
1.13 and 2.95 and 0.938: fold change [11, 19]
1.31: normalised cell number [17, 24]
0.0508 and -0.797: z-score [12, 23]
7440 and 12900 and 10500: cell count [11, 20]
inactive: survival [16] 14 | insulin secretion stimulation [2] -2.3% | viability decrease [3] -7% | tube area decrease [4] -11.5% | GLP1 secretion stimulation [5] 3.1% | inhibition of viability [6] -25.7% | viability decrease (inhibition) [7] 17% | viability decrease (inhibition) [8] -1.55% | inhibition [9] 10.4% | red/green cell ratio (normalised) [17] 0.72 | fold change [11, 18] 0.831 and 0.956 and 0.958 | z-score [12, 22] -0.356 and 0.193 | remaining NAD [13] 10 nM | z-score [15] 0.78

C/C=C(\C)C(=O)O[C@@H]1[C@@H]2C=C3[C@@H]4CC(=O)O[C@@H](C5=CC(O)OC5=O)[C@]4(C)CC[C@@H]3[C@@](C)(C2=O)[C@@H]([C@@H](O)C(=O)OC)C1(C)C (some centres not stated)
inactive: inhibition [9] 0.726%

C[C@H](CCC(=O)O)[C@H]1CC[C@H]2[C@@H]3C=C[C@@H]4C[C@H](O)CC[C@]4(C)[C@H]3CC[C@]12C
inactive: inhibition [9] 3.87%

CC(C)(C(=O)O)c1ccc(C(O)CCCN2CCC(C(O)(c3ccccc3)c3ccccc3)CC2)cc1 (configuration not stated)
1.05: normalised cell number [17, 25]
-0.15 and -0.362: z-score [12, 23]
inactive: parasite load remaining [1] 72.9% and 85.2% and 65.9% | insulin secretion stimulation [2] 2.1% | viability decrease [3] 1.3% | tube area decrease [4] -20.5% | GLP1 secretion stimulation [5] -2.2% | inhibition of viability [6] -3.77% | viability decrease (inhibition) [7] 33.1% | viability decrease (inhibition) [8] -0.4% | mean signal [10] 241 | red/green cell ratio (normalised) [17] 1.14 | z-score [12, 22] -0.235 and -0.763 | remaining NAD [13] 10 nM | luciferase signal [14] 40 AU | z-score [15] 0.205 and 1.1 and -0.085
0.92: normalised cell number [17, 24]
89.9% and 71.9% and 128%: viability [1]

O=C(O)COCCN1CCN(C(c2ccccc2)c2ccc(Cl)cc2)CC1 (configuration not stated)
inactive: survival [16] 20 | insulin secretion stimulation [2] 4.3% | viability decrease [3] -8.4% | tube area decrease [4] 2.5% | GLP1 secretion stimulation [5] 1.4% | inhibition of viability [6] 11.2% | viability decrease (inhibition) [7] -6.6% | viability decrease (inhibition) [8] 8.8% | mean signal [10] 254 | red/green cell ratio (normalised) [17] 0.83 | z-score [12, 22] -0.429 and 0.214 | remaining NAD [13] 10 nM | luciferase signal [14] 76 AU
0.813 and 0.142: z-score [12, 23]
1.06: normalised cell number [17, 24]
0.88: normalised cell number [17, 25]

C[N+]1(C)CCC(OC(=O)C(O)(c2ccccc2)C2CCCC2)C1 (configuration not stated)
0.684: z-score [12, 23]
1.02: normalised cell number [17, 25]
1.28: normalised cell number [17, 24]
11400 and 10400 and 13800: cell count [11, 21]
inactive: survival [16] 3.83 | insulin secretion stimulation [2] 1.8% | viability decrease [3] -4% | tube area decrease [4] -0.8% | GLP1 secretion stimulation [5] -0.5% | inhibition of viability [6] 11.3% | viability decrease (inhibition) [7] -15.2% | viability decrease (inhibition) [8] 2% | mean signal [10] 254 | red/green cell ratio (normalised) [17] 0.8 | z-score [12, 22] 0.599 | remaining NAD [13] 10 nM | z-score [15] 0.385 and 0.61

CC(=O)NC(Cc1c[nH]c2ccccc12)C(N)=O (configuration not stated)
inactive: inhibition [9] -11.6%

Clc1ccccc1CN1CCc2sccc2C1
1.03: normalised cell number [17, 24]
inactive: survival [16] 17.8 | insulin secretion stimulation [2] -2.1% | viability decrease [3] 13.8% | tube area decrease [4] 5.4% | GLP1 secretion stimulation [5] -2.6% | inhibition of viability [6] 3.9% | viability decrease (inhibition) [8] 32.4% | mean signal [10] 271 | red/green cell ratio (normalised) [17] 0.9 | z-score [12, 22] 0.708 and -0.623 | remaining NAD [13] 10 nM | luciferase signal [14] 52 AU | z-score [15] -1.11 and 0.17
0.315 and 0.0692: z-score [12, 23]
0.94: normalised cell number [17, 25]
active: viability decrease (inhibition) [7] 70.5%

CCC(C)CCCCC(=O)NC(CCNCS(=O)(=O)O)C(=O)NC(C(=O)NC(CCNCS(=O)(=O)O)C(=O)NC1CCNC(=O)C(C(C)O)NC(=O)C(CCNCS(=O)(=O)O)NC(=O)C(CCNCS(=O)(=O)O)NC(=O)C(CC(C)C)NC(=O)C(CC(C)C)NC(=O)C(CCNCS(=O)(=O)O)NC1=O)C(C)O (configuration not stated) ({Octanoyl(6-Me)}-[ξDab(CH2SO3H)]T[ξDab(CH2SO3H)][Dab][ξDab(CH2SO3H)]LL[ξDab(CH2SO3H)][ξDab(CH2SO3H)]T; lactam 4-C; configuration not given here)
inactive: inhibition [9] 17.5%

CS(=O)(=O)c1ccc([C@@H](O)[C@@H](CF)NC(=O)C(Cl)Cl)cc1
101% and 68.5%: viability [1]
8980 and 9620: cell count [11, 21]
-1.14 and -0.231: z-score [12, 23]
0.927 and 1.15: fold change [11, 19]
8300 and 9020: cell count [11, 20]
inactive: survival [16] 1.92 | parasite load remaining [1] 110% and 27.9% | insulin secretion stimulation [2] 1.8% | viability decrease [3] -7.1% | tube area decrease [4] 10.2% | GLP1 secretion stimulation [5] 0.9% | inhibition of viability [6] 14.2% | viability decrease (inhibition) [7] 17.1% | viability decrease (inhibition) [8] 13.6% | fold change [11, 18] 0.925 and 0.937 | z-score [12, 22] -0.214 and 0.287 | remaining NAD [13] 10 nM | luciferase signal [14] 136 AU | z-score [15] -1.65
